Reference: PubChem BioAssay AID504834 (National Center for Advancing Translational Sciences (NCATS), 2011)
Where “and” joins values, the source holds several entries; their conditions need not be identical. Equal entries are not always repeated. The campaign covered roughly 320,000 compounds. About 22,000 (6.9%) were called active. About 27% were inconclusive and are not listed. Calls follow the shape of the dose curve; as a rule, active = well fitted inhibition curve with a large enough effect; inconclusive = small, poorly fitted or top-dose-only effect, or another doubt; inactive = no such curve, though single readings can be large or run the other way. Shown is part of a subset that was picked to be rich in actives. Entries that show only a call come without a potency. A structure can be active in one record and inactive in another.

Test: Primary qHTS for delayed death inhibitors of the malarial parasite plastid, 96 hour incubation
Conditions: P. falciparum luciferase reporter growth; series mostly up to 28.7 µM
In short: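 Luminescence readout: decreased luciferase signal marks inhibited growth of reporter-expressing P. falciparum in infected red cells (2% hematocrit, 0.05% parasitemia final), exposed to compound two generations (96 h, 37 C, 5% CO2).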
Potency is read from the fitted curve at half-maximal effect.

SMILES	Potency
Cc1cc(C)cc(Oc2nc3c(C)cccn3c(=O)c2/C=C(\C#N)C(=O)NC2CCS(=O)(=O)C2)c1 (centres undefined)	11.7 µM (active)
COc1cc(/C=N/NC(=O)CNC(=O)c2ccncc2)ccc1OC(C)=O	inactive
O=C1OCC2=C1C(c1ccccc1)CC(=O)N2c1cccc(F)c1 (centres undefined)	inactive
COc1ccccc1N1CCN(C(=O)CCS(=O)(=O)c2ccc3c(c2)NC(=O)C(C)S3)CC1 (centres undefined)	inactive
Cc1ccc(NC(=O)CCN2C(=O)c3ccccc3C2=O)cc1C	inactive
Cc1cccc(NC(=O)COc2ccccc2C)n1	2.33 µM (active)
COc1cc(OC)cc(C(=O)NCCSCc2ccc(Cl)cc2)c1	inactive
Nc1nc(-c2ccccc2)cc(-c2ccccc2)n1	inactive
Cc1cc(NC(=O)CSc2nnc(-c3ccc(Cl)s3)o2)no1	inactive
CC(=O)Nc1ccc(NC(=O)[C@@H](NC(=O)c2cccc(C)c2)C(C)C)cc1	inactive
O=C(NCc1ccc2c(c1)OCO2)C(=O)NCC1OCCN1S(=O)(=O)c1ccc(F)cc1 (centres undefined)	inactive
O=C(O)c1cc(S(=O)(=O)Nc2ccc3cn[nH]c3c2)ccc1Br	inactive
O=C(NCCS(=O)(=O)N1CCN(c2ccc(F)cc2)CC1)c1ccc2c(c1)OCO2	inactive
O=C1NC(c2cccc(Cl)c2)Nc2ccccc21 (centres undefined)	inactive
O=C(CCc1nnc2ccc(NCc3ccco3)nn12)Nc1cc(F)ccc1F	inactive
CCOc1c(OC)cccc1C(=O)NCC1(c2ccccc2)CCCC1	inactive
COc1ccc(NS(=O)(=O)c2ccc3oc(SCC(N)=O)nc3c2)cc1	inactive
COc1ccc(C(CNC(=O)c2ccc(NS(=O)(=O)c3ccc(F)c(C)c3)cc2)N(C)C)cc1 (centres undefined)	inactive
O=C(Nc1ccc(C(=O)O)cc1)/C(=C\c1ccccc1)NC(=O)c1ccc(Br)cc1	inactive
NC1=NN(c2cccc(C(=O)O)c2)C(=O)C1	13.1 µM (active)
CCN(CC(=O)Nc1c(F)cccc1F)C(=O)c1ccc(S(=O)(=O)N2CCCCC2)cc1	inactive
CCOC(=O)c1[nH]c2c(c1C)C(=O)CC(c1ccc(N(C)C)cc1)C2 (centres undefined)	inactive
CCOC(=O)C1(S(=O)(=O)c2ccc(Cl)cc2)CCN(Cc2ccccc2)CC1	2.94 µM (active)
O=C(NNc1ccccc1Cl)C(O)(c1cccc(C(F)(F)F)c1)c1cccc(C(F)(F)F)c1	2.62 µM (active)
CN1CCN(c2ccc(NC(=O)COc3ccc(Cl)cc3Cl)cc2)CC1	inactive

SMILES	Potency
c1ccc(-n2ncc3c(N4CCCC4)ncnc32)cc1	inactive
Oc1c(C=Nc2cccc3nsnc23)ccc2ccccc12	inactive
O=C(Cc1ccccc1Cl)N1CCN(c2ccccn2)CC1	inactive
CCOC(=O)N1CCN(C(=O)c2ccc(S(=O)(=O)Nc3cccc(C(F)(F)F)c3)cc2)CC1	inactive
Cc1c(C(=O)Nc2cccc(Cl)c2)cn2c(nc3ccccc32)c1C#N	2.94 µM (active)
NC(=O)c1nnsc1-c1ccc(-c2snnc2C(N)=O)cc1	inactive
COc1cc(OC)cc(C(=O)NNC(=O)CNC(=O)c2ccc(Br)o2)c1	inactive
CN(CC(=O)Nc1cccc(F)c1)C(=O)CC1CCCC1	inactive
COc1ccc(C(=O)C2CCCN(Cc3cccn3-c3ccccn3)C2)c(C)c1 (centres undefined)	inactive
CCOc1ccc(C(C)=O)cc1COC(=O)CN1C(=O)NC2(CCCC2)C1=O	5.22 µM (active)
O=C(Nc1cccc2ccccc12)N1CCC2(CC1)OCCO2	inactive
Cc1coc2c(O)cc3c(c12)OC1(N2CCCCC2)C(=O)NCCCC31 (centres undefined)	9.28 µM (active)
O=C(CSc1nc(=O)n2ccccc2n1)Nc1ccc2c(c1)OCCO2	inactive
Fc1ccc(-c2ccc(NCCN3CCOCC3)nn2)cc1	inactive
Cc1ccc(/C=C/C(=O)OCC(=O)NCc2ccc(Cl)cc2)o1	inactive
CC(=O)NCCC(=O)Nc1cc(S(=O)(=O)N2CCCCC2)ccc1Oc1cccc(C)c1	inactive
Cc1ccc(C2CC(c3cccc(NS(C)(=O)=O)c3)=NN2S(C)(=O)=O)cc1 (centres undefined)	inactive
O=C(N/C(=C/c1ccc(Cl)cc1)C(=O)N1CCCCC1)c1ccco1	inactive
C/C(=N\NC(=O)c1cc(-c2ccc(O)cc2)nc2ccccc12)c1cccnc1	9.28 µM (active)
CCNC(=O)Nc1ccc(S(=O)(=O)Nc2cnc(C)nc2C)cc1	inactive
CCOc1ccc2nc(N(CCN(C)C)C(=O)c3ccc4ccccc4c3)sc2c1	inactive
COc1ccc(CC2(CO)CCN(Cc3cnn(C)c3)CC2)cc1	inactive
COc1ccc(CNC(=O)Cc2ccc(-c3ccccc3)cc2)cc1OC	inactive
COc1ccc(CCNC(=O)C2CCCN(S(=O)(=O)c3ccc(OC)cc3)C2)cc1 (centres undefined)	inactive
COC(=O)c1cn(-c2ccccc2)nc1-c1cccnc1	7.38 µM (active)

SMILES	Potency
CCCCn1c(N)c(N(CCC(C)C)C(=O)COC(=O)c2cccnc2OCC)c(=O)[nH]c1=O	inactive
O=S(=O)(NCCCN1CCOCC1)c1ccc(F)c(Cl)c1	inactive
O=C(NCCc1ccccc1)c1ccc2c(c1)N(Cc1ccccc1)CCS2	inactive
O=c1cc(CN2CCN(S(=O)(=O)/C=C/c3ccccc3)CC2)c2ccc(O)cc2o1	11.7 µM (active)
Cc1ccc(CNCc2ccc3c(c2)OCO3)c(C)c1	inactive
COC(=O)C1(O)CC(C(C)C)=NN1C(=O)c1ccc(Cl)cc1 (centres undefined)	inactive
CN(C)CCCn1c(SCc2ccc(Cl)cc2)nnc1-c1ccncc1	2.94 µM (active)
CC(C)C[C@H](NC(=O)N1CCn2c1nc1ccccc12)C(=O)NC1CC1	inactive
COc1ccc(C)cc1S(=O)(=O)N(CC(=O)Nc1cccc([N+](=O)[O-])c1)c1ccc(C)cc1	11.7 µM (active)
Cn1c(CCN2CCCC2)nc2cc(NS(=O)(=O)c3ccccc3)ccc21	inactive
O=C(CCCN1C(=O)/C(=C\c2ccco2)SC1=S)Nc1cccc2ccccc12	inactive
CSCCC(NC(=O)c1ccc(Cl)cc1Cl)C(=O)NNC(=O)c1csc(N2CCOCC2)n1 (centres undefined)	inactive
CC1CCN(C(=O)COC(=O)c2cc(S(=O)(=O)N3CCOCC3)ccc2Cl)CC1	inactive
O=C(CCCC(=O)N1CCN(c2cccc(Cl)c2)CC1)c1ccccc1	inactive
COc1ccc(CCNC(=O)COC(=O)Cc2cccc(F)c2)cc1	inactive
Cc1cccc(C)c1NC(=O)CCCSc1nnc(-c2ccco2)n1-c1ccccc1	inactive
CCOC(=O)N1CCN(C(=O)COC(=O)c2cccc(S(C)(=O)=O)c2)CC1	inactive
COc1cccc(CNS(=O)(=O)c2csc(C(N)=O)c2)c1	inactive
CCc1c(C)c2ccc(OC3CCCCC3=O)cc2oc1=O (centres undefined)	inactive
CC1(C)CCc2nc(SCc3ccccc3)c(C#N)cc2C1	6.57 µM (active)
O=C(COc1ccc(Cl)cc1)NCCS(=O)(=O)N1CCN(c2ccc(F)cc2)CC1	inactive
O=C(NCc1ccco1)C1CCCN(S(=O)(=O)c2ccccc2)C1 (centres undefined)	inactive
COc1ccccc1OCC(O)CN1CCOCC1 (centres undefined)	inactive
COc1cc2c(cc1O)[C@H](Cc1ccc(Oc3cc(C[C@@H]4NCCc5cc(OC)c(O)cc54)ccc3O)cc1)NCC2	0.415 µM (active)
Cc1ccc2nc(C)c3c(c2c1)N(c1ccccc1)CC3	6.57 µM (active)

SMILES	Potency
CNS(=O)(=O)c1ccc(NC(=O)Nc2ccc3c(c2)OCO3)cc1	inactive
COc1ccc(-c2nn(-c3ccccc3)cc2/C=C\C(=O)Nc2ccc(C(=O)O)cc2)cc1	inactive
CCOC(=O)c1c(CC(C)C)csc1/N=C/C1=C(O)CCCC1=O	inactive
O=C(NCCS(=O)(=O)N1CCN(c2ccccc2F)CC1)c1ccc(Br)o1	inactive
O=C(O)Cn1c(Cc2ccccc2)nc2ccccc21	inactive
CCc1ccc(OCC(O)CN2CCN(CCO)CC2)cc1 (centres undefined)	inactive
COc1cc2ccccc2cc1C(=O)Nc1ccc(N2CCOCC2)cc1	inactive
COc1ccc(OC)c(CCNC(=O)c2nn(C)c3c2CS(=O)(=O)c2ccccc2-3)c1	inactive
CC(NS(=O)(=O)c1ccc(Br)cc1)C(=O)NCC1CCCO1 (centres undefined)	inactive
Cn1nc(-c2ccccc2)c(-c2nc(-c3ccc(Cl)cc3)no2)c1Cl	inactive
CSc1ccc(NC(=O)/C=C/C(=O)O)cc1	inactive
Cc1[nH]c2ccccc2c1C(=O)CSCC(=O)O	inactive
CC1=C(C(=O)OC(C)(C)C)C(c2ccc(Br)cc2)NC(=O)N1CCCC(=O)O (centres undefined)	inactive
O=C(NNS(=O)(=O)c1ccc(Cl)cc1)C1CCN(Cc2ccccc2)CC1	inactive
CN1CCc2cc3c(cc2[C@H]1[C@@H]1OC(=O)c2c1ccc1c2OCO1)OCO3	inactive
Oc1ccc2ccccc2c1N=Nc1nccs1	9.28 µM (active)
CC(=O)NC1CCN(CC(=O)Nc2nccs2)CC1	inactive
CCN1C(=NCc2ccc(OC)cc2)N[C@@H](CCc2ccccc2)[C@H](C(=O)NCc2ccc(OC)cc2)[C@H]1C	inactive and 5.22 µM (active)
CC(C)Oc1ccc(S(=O)(=O)N2CCOCC2)cc1NC(=O)C1CCCC1	11.7 µM (active)
COc1cccc(-c2nc(CS(=O)CC(=O)NCc3ccc(F)cc3)c(C)o2)c1 (centres undefined)	inactive
COCCNC(=O)c1ccc(S(=O)(=O)c2ccc(Cl)cc2)c(NC(C)=O)c1	inactive
Cn1c(NC(=O)c2ccccc2)nc2ccccc21	inactive
S=C(NCC1COc2ccccc2O1)Nc1ccc(Br)cc1 (centres undefined)	inactive
COc1ccccc1N1CCN(C(=O)Cn2nnc(-c3cccs3)n2)CC1	inactive
